In PubChem BioAssay AID1159580 (chemical genetic matrix, 2015):
The campaign covered roughly 5,500 compounds. About 2,000 (36%) were called active. Roughly 18% stayed inconclusive and do not appear here. Rule as the data show it: active = normalized growth mostly below about 0.91 (no sharp cut-off); inconclusive = no clear call, values can overlap the other calls; inactive = mostly above about 0.92. Some of the results follow.

Test: chemical genetic growth profiling, strain panel (AID 1159580);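 also: tested at 20 µM; growth read once vehicle control cultures reached saturation at 30 °C; 1 = growth at the plate median or of vehicle wells; lower values mean less growth of the strain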
Conditions: S. cerevisiae deletion strains, growth OD
[1] = locus YHR030C, strain SLT2, stronger effect = lower value
[2] = locus YJL095W, strain BCK1, stronger effect = lower value

Measured: normalized growth

O=C(/C=C/c1ccc(O)cc1)c1ccccc1O
active: locus YAL021C, strain ccr4, stronger effect = lower value 0.762 | locus YAL026C, strain drs2, stronger effect = lower value 0.359 | locus YAL030W, strain snc1, stronger effect = lower value 0.359 | locus YBL061C, strain skt5, stronger effect = lower value 0.366 | locus YBR009C, strain hhf1, stronger effect = lower value 0.25 | locus YBR023C, strain chs3, stronger effect = lower value 0.452 | locus YBR171W, strain sec66, stronger effect = lower value 0.774 | locus YBR231C, strain swc5, stronger effect = lower value 0.382 | locus YBR279W, strain paf1, stronger effect = lower value 0.423 | locus YCL011C, strain gbp2, stronger effect = lower value 0.366 | locus YCL016C, strain dcc1, stronger effect = lower value 0.446 | locus YCL061C, strain MRC1, stronger effect = lower value 0.484 | locus YCL069W, strain vba3, stronger effect = lower value 0.256 | locus YCR088W, strain abp1, stronger effect = lower value 0.639 | locus YDL005C, strain med2, stronger effect = lower value 0.759 | locus YDL040C, strain nat1, stronger effect = lower value 0.683 | locus YDR001C, strain nth1, stronger effect = lower value 0.552 | locus YDR069C, strain doa4, stronger effect = lower value 0.859 | locus YDR137W, strain rgp1, stronger effect = lower value 0.255 | locus YDR159W, strain sac3, stronger effect = lower value 0.305 | locus YDR195W, strain ref2 1.15 [resistant] | locus YDR297W, strain sur2, stronger effect = lower value 0.554 | locus YDR334W, strain swr1, stronger effect = lower value 0.301 | locus YDR335W, strain msn5, stronger effect = lower value 0.382 | locus YDR392W, strain spt3, stronger effect = lower value 0.103 | locus YEL003W, strain gim4, stronger effect = lower value 0.236 | locus YEL037C, strain rad23, stronger effect = lower value 0.667 | locus YEL061C, strain CIN8 (second series), stronger effect = lower value 0.175 | locus YER015W, strain faa2, stronger effect = lower value 0.469 | locus YER016W, strain bim1, stronger effect = lower value 0.478 | locus YER111C, strain swi4, stronger effect = lower value 0.126 | locus YER155C, strain BEM2 (second series), stronger effect = lower value 0.128 | locus YFR010W, strain ubp6, stronger effect = lower value 0.768 | locus YGL167C, strain pmr1, stronger effect = lower value 0.703 | locus YGL173C, strain kem1, stronger effect = lower value 0.585 | locus YGL227W, strain vid30, stronger effect = lower value 0.169 | locus YGL240W, strain doc1, stronger effect = lower value 0.453 | locus YGL253W, strain hxk2, stronger effect = lower value 0.2 | locus YHR013C, strain ard1, stronger effect = lower value 0.441 | locus YHR027C, strain rpn1, stronger effect = lower value 0.624 | [1] 0.0955 | locus YHR079C, strain IRE1, stronger effect = lower value 0.119 | locus YHR142W, strain chs7, stronger effect = lower value 0.14 | locus YJL092W, strain hpr5, stronger effect = lower value 0.586 | locus YJL095W, strain BCK1 (second series), stronger effect = lower value 0.202 | [2] 0.105 | locus YJL115W, strain asf1, stronger effect = lower value 0.684 | locus YJL129C, strain trk1, stronger effect = lower value 0.463 | locus YJL154C, strain vps35, stronger effect = lower value 0.582 | locus YJL164C, strain tpk1, stronger effect = lower value 0.275 | locus YJL166W, strain qcr8, stronger effect = lower value 0.228 | locus YJL187C, strain SWE1, stronger effect = lower value 0.355 | locus YJR066W, strain TOR1, stronger effect = lower value 0.0115 | locus YKL160W, strain elf1, stronger effect = lower value 0.229 | locus YKR026C, strain gcn3, stronger effect = lower value 0.759 | locus YKR091W, strain srl3, stronger effect = lower value 0.71 | locus YLL001W, strain dnm1, stronger effect = lower value 0.488 | locus YLL026W, stronger effect = lower value 0.325 | locus YLL041C, strain sdh2, stronger effect = lower value 0.499 | locus YLR027C, strain aat2, stronger effect = lower value 0.271 | locus YLR113W, strain HOG1, stronger effect = lower value 0.125 | locus YLR221C, strain rsa3, stronger effect = lower value 0.229 | locus YLR258W, strain gsy2, stronger effect = lower value 0.426 | locus YLR262C, strain YPT6 (second series), stronger effect = lower value 0.301 | locus YLR320W, strain mms22, stronger effect = lower value 0.145 | locus YLR342W, strain FKS1, stronger effect = lower value 0.315 | locus YLR357W, strain rsc2, stronger effect = lower value 0.726 | locus YLR370C, strain arc18, stronger effect = lower value 0.713 | locus YLR384C, strain iki3, stronger effect = lower value 0.761 | locus YML120C, strain ndi1, stronger effect = lower value 0.246 | locus YMR058W, strain fet3, stronger effect = lower value 0.383 | locus YMR125W, strain sto1, stronger effect = lower value 0.171 | locus YMR129W, stronger effect = lower value 0.656 | locus YMR205C, strain PFK2, stronger effect = lower value 0.248 | locus YMR231W, strain pep5, stronger effect = lower value 0.529 | locus YNL071W, strain lat1, stronger effect = lower value 0.0982 | locus YNL183C, strain NPR1, stronger effect = lower value 0.00476 | locus YNL209W, strain ssb2, stronger effect = lower value 0.652 | locus YNL248C, strain rpa49, stronger effect = lower value 0.379 | locus YNL322C, strain KRE1 (second series), stronger effect = lower value 0.506 | locus YNR049C, strain mso1, stronger effect = lower value 0.569 | locus YOR001W, strain rrp6, stronger effect = lower value 0.385 | locus YOR070C, strain gyp1, stronger effect = lower value 0.331 | locus YOR080W, strain dia2, stronger effect = lower value 0.766 | locus YOR083W, strain WHI5, stronger effect = lower value 0.366 | locus YOR106W, strain vam3, stronger effect = lower value 0.321 | locus YOR231W, strain MKK1, stronger effect = lower value 0.102 | locus YOR265W, strain rbl2, stronger effect = lower value 0.584 | locus YOR270C, strain vph1, stronger effect = lower value 0.285 | locus YOR290C, strain snf2, stronger effect = lower value 0.214 | locus YPL051W, strain arl3, stronger effect = lower value 0.325 | locus YPL078C, strain atp4, stronger effect = lower value 0.256 | locus YPL106C, strain sse1, stronger effect = lower value 0.609 | locus YPL240C, strain hsp82, stronger effect = lower value 0.325 | locus YPL256C, strain CLN2, stronger effect = lower value 0.103

COc1ccc(/C=C/c2cc(O)cc(O[C@@H]3O[C@H](CO)[C@@H](O)[C@H](O)[C@H]3O)c2)cc1
inactive: locus YBR021W, strain FUR4, stronger effect = lower value 1.02 | locus YBR229C, strain ROT2, stronger effect = lower value 0.955 | locus YCL029C, strain bik1, stronger effect = lower value 0.984 | locus YDL035C, strain GPR1, stronger effect = lower value 0.972 | locus YDL074C, strain BRE1, stronger effect = lower value 1.02 | locus YDL101C, strain DUN1, stronger effect = lower value 1 | locus YDL134C, strain PPH21, stronger effect = lower value 1 | locus YDL185W, strain tfp1, stronger effect = lower value 0.974 | locus YDL192W, strain arf1, stronger effect = lower value 0.994 | locus YDR101C, strain arx1, stronger effect = lower value 1.01 | locus YDR150W, strain NUM1, stronger effect = lower value 0.997 | locus YDR162C, strain NBP2, stronger effect = lower value 0.977 | locus YDR318W, strain mcm21, stronger effect = lower value 0.986 | locus YDR388W, stronger effect = lower value 1 | locus YDR502C, strain sam2, stronger effect = lower value 0.998 | locus YEL061C, strain CIN8, stronger effect = lower value 0.994 | locus YER110C, stronger effect = lower value 0.987 | locus YER155C, strain BEM2, stronger effect = lower value 1.02 | locus YER167W, strain BCK2, stronger effect = lower value 0.978 | locus YGL078C, strain dbp3, stronger effect = lower value 0.987 | locus YGL086W, strain mad1, stronger effect = lower value 1.02 | locus YGL248W, strain PDE1, stronger effect = lower value 0.989 | locus YGR135W, strain pre9, stronger effect = lower value 0.994 | locus YGR252W, strain gcn5, stronger effect = lower value 0.964 | [1] 1 | locus YHR079C, strain IRE1 (second series), stronger effect = lower value 0.995 | locus YHR094C, strain hxt1, stronger effect = lower value 0.989 | locus YHR129C, strain ARP1, stronger effect = lower value 0.994 | locus YHR200W, strain rpn10, stronger effect = lower value 0.983 | locus YIL066C, strain RNR3, stronger effect = lower value 0.968 | locus YIL073C, strain SPO22, stronger effect = lower value 1.01 | locus YIL125W, strain kgd1, stronger effect = lower value 0.985 | locus YIR030C, strain dcg1, stronger effect = lower value 0.997 | [2] 1.04 | locus YJL134W, strain LCB3, stronger effect = lower value 0.994 | locus YJL168C, strain set2, stronger effect = lower value 0.998 | locus YJL187C, strain SWE1 (second series), stronger effect = lower value 1.01 | locus YJR043C, strain POL32, stronger effect = lower value 0.993 | locus YKL009W, strain mrt4, stronger effect = lower value 1 | locus YKL068W, stronger effect = lower value 0.979 | locus YKL085W, strain MDH1 (second series), stronger effect = lower value 0.982 | locus YKL085W, strain MDH1, stronger effect = lower value 0.982 | locus YKL190W, strain CNB1, stronger effect = lower value 1.01 | locus YKR001C, strain vps1, stronger effect = lower value 1.01 | locus YLR039C, strain RIC1, stronger effect = lower value 0.99 | locus YLR058C, strain SHM2, stronger effect = lower value 0.986 | locus YLR102C, strain apc9, stronger effect = lower value 0.987 | locus YLR262C, strain YPT6, stronger effect = lower value 0.961 | locus YLR268W, strain sec22, stronger effect = lower value 1.03 | locus YLR330W, strain CHS5, stronger effect = lower value 0.996 | locus YLR342W, strain FKS1 (second series), stronger effect = lower value 0.995 | locus YLR371W, strain rom2, stronger effect = lower value 0.978 | locus YLR418C, strain cdc73, stronger effect = lower value 0.984 | locus YML016C, strain PPZ1, stronger effect = lower value 0.992 | locus YML032C, strain rad52, stronger effect = lower value 0.97 | locus YML124C, strain tub3, stronger effect = lower value 0.987 | locus YMR078C, strain ctf18, stronger effect = lower value 0.994 | locus YMR223W, strain ubp8, stronger effect = lower value 0.985 | locus YMR307W, strain GAS1, stronger effect = lower value 0.965 | locus YNL067W, strain RPL9B, stronger effect = lower value 1.03 | locus YNL128W, strain TEP1, stronger effect = lower value 1 | locus YNL233W, strain BNI4, stronger effect = lower value 1.04 | locus YNL250W, strain rad50, stronger effect = lower value 0.965 | locus YNL271C, strain bni1, stronger effect = lower value 1 | locus YNL298W, strain CLA4, stronger effect = lower value 1.01 | locus YNL307C, strain MCK1, stronger effect = lower value 0.995 | locus YNL322C, strain KRE1, stronger effect = lower value 0.984 | locus YNR052C, strain pop2, stronger effect = lower value 1 | locus YOL006C, strain TOP1, stronger effect = lower value 1.05 | locus YOL012C, strain htz1 1.36 | locus YOL147C, strain pex11, stronger effect = lower value 0.988 | locus YOR061W, strain CKA2, stronger effect = lower value 0.971 | locus YOR069W, strain VPS5, stronger effect = lower value 0.993 | locus YOR136W, strain idh2, stronger effect = lower value 0.992 | locus YOR144C, strain elg1, stronger effect = lower value 0.985 | locus YOR184W, strain ser1, stronger effect = lower value 0.979 | locus YOR316C, strain cot1, stronger effect = lower value 0.999 | locus YPL055C, strain LGE1, stronger effect = lower value 1.01 | locus YPR119W, strain clb2, stronger effect = lower value 0.998 | locus YPR141C, strain kar3, stronger effect = lower value 0.982 | locus YPR163C, strain tif3, stronger effect = lower value 0.991 | locus YPR167C, strain met16, stronger effect = lower value 0.992 | strain wtn01, stronger effect = lower value 1.01
